CBFb-RUNX1 inh: qHTS Assay for Compounds Blocking the Interaction Between CBF-beta and RUNX1 for the Treatment of Acute Myeloid Leukemia; Runt-related transcription factor 1 (Homo sapiens) + Core-binding factor subunit beta …; AlphaScreen CBFb-His/RUNX1-biotin binding, biochemical; Potency, µM (top dose mostly 59.8 µM), inactives show at the top dose activity, negative = inhibition, most hits filed as inhibitors; 230,000 tested, under 10 active; AID 1477, 2009; further: % of control where 0% means no effect
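Proteins preincubated together for 20 min at RT before compound addition; 15 min later, nickel and streptavidin beads were added and left 90 min prior to AlphaScreen measurement.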
HPGD inh: qHTS Assay for Inhibitors of HPGD (15-Hydroxyprostaglandin Dehydrogenase); 15-hydroxyprostaglandin dehydrogenase [NAD(+)] (Homo sapiens), P15428; purified HPGD, NADH fluorescence kinetic, PGE2 substrate; Potency, µM, for inactives: at the highest dose activity change, negative = inhibition, usual class: inhibitors; actives 4.3% (n = 150,000); AID 894, 2007; active means well fitted inhibition curve with a large enough effect, not every such curve was filed as active; inconclusive means small, poorly fitted or top-dose-only effect, or another doubt; inactive means no such curve, though single readings can be large or run the other way; further: potency means the concentration at half of the fitted maximal effect; on the % scale 0 is the no-effect control and ±100 the full control effect
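NADH formation kinetics: reaction with 30 uM PGE2 and 1 mM NAD+ (final), 20 nM enzyme, Tris-HCl pH 8 with Tween 20, after 15 min compound preincubation at room temperature. Fluorescence change, last versus first of five reads.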
HTT ATP protect: qHTS Multiplex Assay to Identify Dual Action Probes in a Cell Model of Huntington: Cytoprotection (ATP) | PC12 HTT-Q103 induced, cytoprotection, ATP luminescence, 40 h | Potency, µM (top dose mostly 56.4 µM), inactives show cytoprotection (ATP increase), most hits filed as activators | actives 0.14% (n = 230,000) | AID 1471, 2008; further: potency means the concentration at half of the fitted maximal effect; % of control where 0% means no effect; nearly all actives have a fitted effect of over 45% in size
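Compounds added alongside 100 nM tebufenozide, which induces toxic Q103 huntingtin exon 1-GFP in stable PC12 cells; surviving cells quantified by luminescent ATP measurement. Medium: phenol red-free DMEM, 5% equine and 5% calf serum.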
PNC assembly inh: High Content Assay for Compounds that inhibit the Assembly of the Perinucleolar Compartment; PC3M PTB-GFP, PNC prevalence imaging, 16 h; stronger effect = lower value; activity change (PNC), negative = inhibition, % at 10 µM; actives 3.1% (n = 140,000);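 active means readout at or below -70, meaning at least 70% loss of cells showing the perinucleolar compartment, a nuclear body marking cancer cells; inconclusive means readout between -30 and a set limit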;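 further: plate controls were DMSO wells for no effect and camptothecin positive control wells for full effect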
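Compounds are pinned in duplicate onto adhered PC3M cells stably expressing GFP-tagged PTB and incubated 16 h at 37 C. Cells are then fixed, nuclei stained with Hoechst, and PNC-positive cells counted.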
HTT aggregate: qHTS Multiplex Assay to Identify Dual Action Probes in a Cell Model of Huntington: Aggregate Formation (GFP). PC12 HttQ103-GFP aggregates, Acumen cytometry, 40 h. Potency, µM (highest dose often 46.1 µM), for inactives: top-dose activity change, negative = inhibition, usual class: inhibitors. actives 1.1% (n = 220,000). AID 1688, 2009; further: potency means the concentration at half of the fitted maximal effect; on the % scale 0 is the no-effect control and ±100 the full control effect; nearly all actives have a fitted effect of over 60% in size
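Multiplexed with ATP-based cell death, this channel scores GFP aggregates in PC12 cells expressing inducible HTTex1-Q103-GFP. Induction used 100 nM tebufenozide; compounds were tested in concentration series.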
ALDH1A1 inh: qHTS Assay for Inhibitors of Aldehyde Dehydrogenase 1 (ALDH1A1) | Purified ALDH1A1, NADH fluorescence, propionaldehyde substrate | AID 1030, 2008 | actives 7.3% (n = 220,000) | Potency, µM (series often up to 75.3 µM), inactives show top-dose activity, negative = inhibition, usual class: inhibitors; active means well fitted inhibition curve with a large enough effect, not every such curve was filed as active; inconclusive means small, poorly fitted or top-dose-only effect, or another doubt; inactive means no such curve, though single readings can be large or run the other way;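 further: potency means the concentration at half of the fitted maximal effect; plate controls were no enzyme wells and a reference inhibitor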
Target sequence (P00352 whole entry, looked up): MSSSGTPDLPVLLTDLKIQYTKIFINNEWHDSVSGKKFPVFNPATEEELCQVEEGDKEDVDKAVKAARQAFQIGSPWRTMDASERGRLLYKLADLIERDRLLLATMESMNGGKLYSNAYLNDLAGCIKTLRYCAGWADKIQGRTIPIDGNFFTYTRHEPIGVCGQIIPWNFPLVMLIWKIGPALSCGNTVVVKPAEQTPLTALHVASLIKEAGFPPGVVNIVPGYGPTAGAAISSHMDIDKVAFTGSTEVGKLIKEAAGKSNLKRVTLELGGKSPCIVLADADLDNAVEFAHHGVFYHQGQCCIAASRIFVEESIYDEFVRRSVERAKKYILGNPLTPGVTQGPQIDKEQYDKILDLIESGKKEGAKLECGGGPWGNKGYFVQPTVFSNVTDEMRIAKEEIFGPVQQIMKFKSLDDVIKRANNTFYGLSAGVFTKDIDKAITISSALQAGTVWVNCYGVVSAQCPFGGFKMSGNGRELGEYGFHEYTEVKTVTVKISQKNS
* = called active by the depositor; ? = inconclusive; · = no result given; [ ] = dose if it differs, or a comment. Hits are enriched below; roughly 11% of the tested compounds scored in any of these assays. Unless noted, the call rests on the fitted dose curve; in most records, active means well fitted curve in the direction sought with a large enough effect; inconclusive means small, poorly fitted or top-dose-only effect, or another doubt; inactive means no such curve, though single readings can be large; an effect the other way counts as inactive or inconclusive.

SMILES	CBFb-RUNX1 inh	HPGD inh	HTT ATP protect	PNC assembly inh	HTT aggregate	ALDH1A1 inh
O=C(NC1CC2CCCC(C1)N2S(=O)(=O)c1ccccc1)C1CCCCC1 (configuration not stated)	-10%	-11%	-16%	84	-4%	28µM*
COc1cc(NC(=O)CSc2ncnc3c2cnn3Cc2ccccc2)cc(OC)c1	-1%	-16%	6%	39	0%	?
O=c1c(-c2cccs2)nc2cnc(N3CCNCC3)nc2n1C1CC1	·	·	-84%	·	·	?
Cc1cccc(C)c1N1CCN(C(=O)N2CCCCC2)CC1	6%	·	31%[10 µM]	·	11%[9.22 µM]	?
O=C(Nc1cccc(C(=O)N2CCCCCC2)c1)c1ccco1	5%	25µM*	12%	48	5%	4%
O=C(Nc1ccc(CN2CCOCC2)cc1)c1ccc(-c2cc(Cl)ccc2Cl)o1	-9%	?	-68%	-3	?	?
CC(C)CCN1CCN(Cc2nc(-c3ccc(F)cc3)cs2)CC1CCO (configuration not stated)	11%	·	-47%	·	-17%	13%
Cc1ccc(NCC(=O)c2ccccc2)cc1Cl	15%	-25%	-33%[10 µM]	2	-3%	20µM*
O=C(NCc1ccco1)c1ccc(COc2ccccc2Cl)cc1	-5%	14µM*	-13%	57	-20%	?
O=C(Oc1c(CN2CCOCC2)cc(Cl)c2cccnc12)c1ccc(F)cc1	2%	-13%	-98%[10 µM]	?	1µM*	?
CCOC(=O)C1=C(C)Nc2nc(=S)[nH]n2C1c1ccc(Cl)cc1 (configuration not stated)	-5%	11µM*	-25%	?	-1%	?
COc1ccc(N2CC(NC(=O)N3CCc4ccccc43)CC2=O)cc1OC (configuration not stated)	-3%	·	-35%	·	5%	-3%
CC(=O)N1CCC2(CCCN(Cc3cc(C(F)(F)F)cc(C(F)(F)F)c3)C2)CC1	·	-6%	?	·	·	0%
O=C(NCCNC(=O)C(c1ccccc1)c1ccccc1)c1ccco1	-3%	-3%	-4%	?	-2%	40µM*
Cc1ccc(C(=O)N/C(=C\c2ccc(-c3ccc(Br)cc3)o2)C(=O)NCCCN(C)C)cc1	2%	·	8%[10 µM]	·	?	?
O=C(NC(=S)Nc1ccccc1N1CCCC1)c1ccc(F)cc1	12%	·	-5%	·	?	7.5µM*
COc1ccc(C2=NO[C@@H]3C(=O)N(c4ccc(C)cc4C)C(=O)[C@H]23)cc1OC	-1%	-13%	0%	12	-7%	22µM*
O=C1C2CC=CCC2C(=O)N1c1n[nH]c(Cc2ccccc2)n1 (configuration not stated)	4%	-3%	-1%	9	5%	2%
C=CCSc1nc2c(c(=O)[nH]1)C(c1ccccc1)C(C#N)=C(N)O2 (configuration not stated)	-1%	·	1%[10 µM]	·	7%[9.22 µM]	·
CC(=O)OC1C=C[C@@H](OC(C)=O)C1 (some centres not stated)	8%	·	·	·	·	·
Cc1ccc(S(=O)(=O)N(C)C)cc1NC(=S)N1CCc2ccccc21	-2%	·	-27%	·	12%	25µM*
Cc1ccccc1-c1cc(C(=O)Nc2nc3c(s2)CCCC3)c2ccccc2n1	-16%	?	-1%	-100*	-25%	?
COc1ccc([C@@H](C)C(=O)c2ccc(O)cc2O)cc1	-3%	-17%	19%	·	·	-6%
CN(CCc1ccc(Cl)c(Cl)c1)CCN1CCCCCC1	3%	1%	-28%	·	·	-6%
NC(=O)COC(=O)c1sc2ccccc2c1Cl	-12%	·	-6%	·	-2%	-7%
SMILES	CBFb-RUNX1 inh	HPGD inh	HTT ATP protect	PNC assembly inh	HTT aggregate	ALDH1A1 inh
O=c1c(N2CCOCC2)nsnc1N1CCOCC1	20%	·	-5%[10 µM]	?	22%	25µM*
O=C(NCc1cccs1)c1ccc2c(c1)OCCO2	6%	25µM*	5%[10 µM]	?	-1%	4%
Fc1ccc(CSc2nc3ccccc3[nH]2)c2ccccc12	0%	?	-51%	-8	?	-5%
COc1ccc(C(C)=O)cc1COC(=O)c1ccc(OCc2c(C)noc2C)cc1	12%	-12%	-19%	45	-8%	7.9µM*
O=C(c1ccc(CN2CCc3ccccc3C2)cc1)N1CCN(c2ccccc2)CC1	?	-14%	6%[10 µM]	-3	?	?
CCc1ccc(NC(=O)CSc2nc3ccccc3c(=O)n2CCCN2CCC(C)CC2)cc1	0%	·	-78%	·	22µM*	-6%
N#CC(c1ccccc1)c1ccc2c(C(F)(F)F)cc(C(F)(F)F)nc2n1 (configuration not stated)	-16%	-11%	-70%	7	22µM*	22µM*
N/C(=N\OC(=O)c1ccccc1Cl)c1ccccc1	3%	11µM*	-24%	79	16%	-10%
CC(C)[C@@H](CC(=O)N[C@@H]1CCNC[C@H]1C(=O)N[C@H](CC(=O)N[C@@H](CCC(=O)O)CC(=O)O)Cc1c[nH]c2ccccc12)NC(=O)C[C@H](Cc1ccccc1)NC(=O)[C@@H]1CNCC[C@H]1N	12%	-9%	-18%[1.9 µM]	·	·	5%
COC(=O)c1cc(Br)ccc1OC(=O)c1cccnc1	0%	-3%	12%	-27	-2%	8%
N#Cc1cc2c(nc1SCC1COc3ccccc3O1)CCC2 (configuration not stated)	?	25µM*	-10%	17	-24%	?
O=c1cnc2cncnc2n1Cc1ccccc1Cl	·	·	-76%	·	·	3.5µM*
CN(C)CCNCCN	·	-6%	5%[10 µM]	·	·	4%[13.5 µM]
O=C1c2oc3ccccc3c(=O)c2C(c2ccc(Br)cc2)N1c1ncccn1 (configuration not stated)	·	·	12%[0.074 µM]	·	·	·
Cc1ccc(S(=O)(=O)CC(=O)N2CCCC2)cc1	3%	-14%	-4%[0.074 µM]	-100*	-4%	2%
Cc1cc(C)nc(SCc2cc(=O)c(OC(=O)c3ccc(S(=O)(=O)N4CCCC4)cc3)co2)n1	2%	-22%	5%[10 µM]	1	20%	?
CCN(CC)S(=O)(=O)c1ccc(C)c(NC(=O)CN2CCN(C)CC2)c1	13%	·	23%[10 µM]	·	-3%[9.22 µM]	?
COc1ccc(NC(=O)CSc2nc3c(c(=O)n2-c2ccc(F)cc2)SCC3)cc1	1%	-5%	-11%[10 µM]	?	8%	?
